Data on 40 compounds can be found in PubChem BioAssay (Tox21).

Records with an inconclusive call do not appear. Calls of active or inactive are those of the source. Calls come from the whole dose curve; as a rule, active = well fitted inhibition curve with a large enough effect in the signal ratio in the repeat runs (not every such curve was filed as active); inconclusive = weak or mixed curves, or effect the other way; inactive = no such curve, though single readings can be large or run the other way; the % refers to the signal ratio.
% is set by controls: 0 for no effect and ±100 for the full control effect.

The target of this experiment is Peroxisome proliferator-activated receptor delta (Homo sapiens) (UniProt Q03181). Description: qHTS assay to identify small molecule antagonists of the peroxisome proliferator-activated receptor delta (PPARd) signaling pathway (AID 743215).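 Note: cells stimulated with agonist L165041 at 300 nM final during compound exposure.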 The note with it: HEK293H PPARd-UAS-bla, beta-lactamase FRET ratio, antagonist, 17 h; series mostly up to 62 µM; ratio activity, negative = inhibition: at the top concentration. An excerpt: U.S. Tox21 Program National Center for Advancing Translational Sciences [NCATS] NIH Chemical Genomics Center [NCGC] U.S. Environmental Protection Agency [EPA] National Institutes of Environmental Health Sciences [NIEHS] National Toxicology Program [NTP] U.S. Food and Drug Administration [FDA] Tox21 Assay Overview: The peroxisome proliferator-activated receptors (PPARs) are lipid-activated transcription factors of the nuclear receptor superfamily with three distinct subtypes namely PPAR alpha, PPAR delta (PPARd) and PPAR gamma. All these subtypes heterodimerizes with Retinoid X receptor (RXR) and have different physiological functions. […] To identify the compounds that inhibit PPAR-delta signaling, GeneBLAzer PPAR delta UAS-bla HEK293H cell line (Invitrogen, Carlsbad, CA, USA) containing a beta-lactamase reporter gene under the control of an Upstream Activator Sequence (UAS) was used to screen the Tox21 compound library.
Peroxisome proliferator-activated receptor delta (Homo sapiens), sequence (Q03181 whole entry, looked up): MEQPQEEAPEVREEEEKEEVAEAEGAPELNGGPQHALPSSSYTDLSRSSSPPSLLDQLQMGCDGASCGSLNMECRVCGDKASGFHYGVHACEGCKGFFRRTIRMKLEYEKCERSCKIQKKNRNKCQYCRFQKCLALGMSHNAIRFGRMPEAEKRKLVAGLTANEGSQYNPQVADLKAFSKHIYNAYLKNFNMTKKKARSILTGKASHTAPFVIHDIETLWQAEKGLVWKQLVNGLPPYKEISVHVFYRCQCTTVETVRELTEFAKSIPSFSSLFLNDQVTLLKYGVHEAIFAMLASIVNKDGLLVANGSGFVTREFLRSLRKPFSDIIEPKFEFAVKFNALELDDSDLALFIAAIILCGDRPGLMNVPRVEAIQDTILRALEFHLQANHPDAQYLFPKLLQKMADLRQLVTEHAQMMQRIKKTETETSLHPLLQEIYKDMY
Tox21 Assay Protocol Summary: PPARd-bla cells were dispensed at 3000 cells/5uL/well in 1536-well black wall/clear bottom plates using a Multidrop Combi (Thermo Fisher Scientific, Waltham, MA) dispenser. After the assay plates were incubated at 37 C and 5% CO2 for 5 h, 23 nL of compounds dissolved in DMSO, positive controls or DMSO only was transferred to the assay plate by a Pintool station (Kalypsys, San Diego, CA), followed by addition of 1ul L165041 (300 nM, final concentration in the wells). The assay plates were incubated at 37 C for 17 h, and then 1 uL of LiveBLAzerTM B/G FRET substrate was added using a Bioraptr Flying Reagent Dispenser (FRD) workstation (Beckman Coulter, Indianapolis, IN, USA). The assay plates were incubated at room temperature for 2 h and fluorescence intensity was measured by an Envision plate reader (PerkinElmer, Shelton, CT).
(In general: qHTS replaces the single test concentration by a dilution series.)
`CC(CC(=O)O)CC(C)(C)C` (stereo not given): the “ratio activity, negative = inhibition” value is -8.12% (inactive).

As for `CC(=O)c1ccc2c(c1)CCCC2`, the “ratio activity, negative = inhibition” value is 0.99% (inactive).

As to `Cc1nc2n(c(=O)c1CCN1CCC(C(=O)c3ccc(F)cc3)CC1)CCS2`, the “ratio activity, negative = inhibition” value is -1.37% (inactive).

Consider `C=CC(C)(O)CC/C=C(\C)CC` (stereo not given), for which the “ratio activity, negative = inhibition” value is 3.61% (inactive).

`O=S(=O)(O)SSS(=O)(=O)O`: the “ratio activity, negative = inhibition” value was 13.1% (inactive).

`NC(=O)C1(N2CCCCC2)CCN(CCCC(=O)c2ccc(F)cc2)CC1`: the “ratio activity, negative = inhibition” value is -4.12% (inactive).

Take `Nc1c(NC/C=C\COc2cc(CN3CCCCC3)ccn2)c(=O)c1=O`: the “ratio activity, negative = inhibition” value is 4.77% [at 28.9 µM] (inactive).

In the case of `CCCCC(=O)N(C)C`, the “ratio activity, negative = inhibition” value is 0.351% (inactive).

`CC(C)C(=O)Nc1cccc(C(F)(F)F)c1`: the “ratio activity, negative = inhibition” value was 8.56% (inactive).

With `CCCCCC1Nc2cc(C(F)(F)F)c(S(N)(=O)=O)cc2S(=O)(=O)N1` (stereo not given), the “ratio activity, negative = inhibition” value was -2.6% (inactive).

For `CCOc1ccc(NC(=O)OC(C)C)cc1OCC`, the “ratio activity, negative = inhibition” value is 1.83% (inactive).

In the case of `C=C(C)C(=O)OC1CC(C)CC(C)(C)C1` (stereo not given), the “ratio activity, negative = inhibition” value is -1.52% (inactive).

On to `Nc1ccnc(=O)[nH]1`, for which the “ratio activity, negative = inhibition” value is -2.65% (inactive).

Turning to `Cc1ccccc1C(=O)N1CC/C(=N\OS(=O)(=O)O)c2ccc(Cl)cc21`, the “ratio activity, negative = inhibition” value is 3.37% (inactive).

As for `O=C(O)C(=O)Nc1cccc(-c2nn[nH]n2)c1`, the “ratio activity, negative = inhibition” value is 5.08% (inactive).

With `Cc1nc2ccccc2c(=O)o1`, the “ratio activity, negative = inhibition” value was 1.45% [at 80.4 µM] (inactive).

With `CC(=O)Nc1ccc(C)cc1`, the “ratio activity, negative = inhibition” value was 4.24% (inactive).

In the case of `C1CCN2C[C@@H]3C[C@@H](CN4CCCC[C@@H]34)[C@H]2C1`, the “ratio activity, negative = inhibition” value is 6.55% (inactive).

`COCC(=O)Nc1c(I)c(C(=O)NCC(O)CO)c(I)c(C(=O)N(C)CC(O)CO)c1I` (stereo not given): the “ratio activity, negative = inhibition” value is 0.487% (inactive).

`CCCCC(CC)COC(=O)c1ccccc1` (stereo not given): the “ratio activity, negative = inhibition” value is 2.78% (inactive).

As for `CC1CCC(C(C)(C)S)C(=O)C1` (stereo not given), the “ratio activity, negative = inhibition” value was -4.15% (inactive).

`Cc1cccc(Nc2ccncc2S(=O)(=O)NC(=O)NC(C)C)c1`: the “ratio activity, negative = inhibition” value is 3.43% (inactive).

Take `CCC(O)C(C)(C)C` (stereo not given): the “ratio activity, negative = inhibition” value is 13.5% [at 80.4 µM] (inactive).

Take `C=CCCCCCCCCCCC`: the ratio activity, negative = inhibition was 0.24% [at 6.26 µM] (inactive).

As to `CNCc1ccccc1`, the “ratio activity, negative = inhibition” value was 0.633% (inactive).

On to `CCCCCC1CCCC(=O)O1` (stereo not given), for which the “ratio activity, negative = inhibition” value was 4.8% (inactive).

As for `CC(=O)OCC(=O)[C@@]1(O)[C@H](OC(C)=O)C[C@H]2[C@@H]3CCC4=CC(=O)C=C[C@]4(C)[C@@]3(F)[C@@H](O)C[C@@]21C`, the “ratio activity, negative = inhibition” value was 3.19% (inactive).

Take `O=C1NC2NC(=O)NC2N1` (stereo not given): the “ratio activity, negative = inhibition” value is 7.55% (inactive).

For the compound `CCOC(=O)C(C)(C)C`, the “ratio activity, negative = inhibition” value was -0.102% [at 80.4 µM] (inactive).

In the case of `CCC(CO)CO`, the “ratio activity, negative = inhibition” value was -5.29% (inactive).

For `CCN(CCC#N)c1ccccc1`, the “ratio activity, negative = inhibition” value is 21.2% (inactive).

For `Cc1ccccc1N1CCN(CCc2nnc3n2CCCC3)CC1`, the “ratio activity, negative = inhibition” value was 2.48% (inactive).

On to `NC(=O)NNC(N)=O`, for which the “ratio activity, negative = inhibition” value was 0.55% (inactive).

Take `CCC(C)(CCC(C)C)C(=O)[O-].CCC(C)(CCC(C)C)C(=O)[O-].[Zn+2]` (stereo not given): the “ratio activity, negative = inhibition” value was 13.9% (inactive).

On to `CO[Si](CCCCl)(OC)OC`, for which the “ratio activity, negative = inhibition” value was -7.68% (inactive).

Turning to `COc1cc2c(Nc3ccc(Br)cc3F)ncnc2cc1OCC1CCN(C)CC1`, the “ratio activity, negative = inhibition” value is -7.72% (inactive).

`Cn1c(=O)c2c(ncn2CC2OCCO2)n(C)c1=O`: the “ratio activity, negative = inhibition” value was 6.98% (inactive).

As for `O=c1[nH]c(=O)c2[nH]c(=O)[nH]c2[nH]1`, the ratio activity, negative = inhibition is -0.0973% [at 13.7 µM] (inactive).

Regarding `C1=C\CC/C=C\CC/1`, the “ratio activity, negative = inhibition” value is -0.58% [at 80.4 µM] (inactive).

Take `CCOC(=O)CCc1ccccc1`: the “ratio activity, negative = inhibition” value was 13.3% (inactive).
